Drawing on PubChem BioAssay (Tox21), this text covers Potency and activity change for 12 compounds.

A short description of experiment [1]: qHTS assay to identify small molecule antagonists of the glucocorticoid receptor (GR) signaling pathway - cell viability counter screen (AID 720693). Also: nearly all actives have a fitted effect of over 55% in size. Also: potency is read from the fitted curve at half-maximal effect. A general note: In qHTS, concentration-response curves come from the screen itself.
The nature of experiment [2]: qHTS assay for identifying genotoxic compounds that show differential cytotoxicity against isogenic chicken DT40 cell lines with known DNA damage response pathways - wild type cell line (AID 743012). Also: nearly all actives have a fitted effect of over 60% in size. Also: potency is read from the fitted curve at half-maximal effect. Summed up: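 Viability of DNA repair-proficient chicken DT40 cells was assessed by CellTiter-Glo luminescence following 40 h compound exposure at 37 C/5% CO2.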
A short description of experiment [3]: qHTS assay for identifying genotoxic compounds that show differential cytotoxicity against isogenic chicken DT40 cell lines with known DNA damage response pathways - Rev3 mutant cell line (AID 743014). Also: nearly all actives have a fitted effect of over 55% in size. Also: potency is read from the fitted curve at half-maximal effect.
Experiment [4] in a line: qHTS assay for identifying genotoxic compounds that show differential cytotoxicity against isogenic chicken DT40 cell lines with known DNA damage response pathways - Rad54/Ku70 mutant cell line (AID 743015). Also: nearly all actives have a fitted effect of over 60% in size. Also: potency is read from the fitted curve at half-maximal effect.
The nature of experiment [5]: qHTS assay to identify small molecule antagonists of the androgen receptor (AR) signaling pathway - cell viability counter screen (AID 743033; also: nearly all actives have a fitted effect of over 45% in size; also: potency is read from the fitted curve at half-maximal effect).
The nature of experiment [6]: qHTS assay to identify small molecule antagonists of the androgen receptor (AR) signaling pathway using the MDA cell line - cell viability counter screen (AID 743041; also: nearly all actives have a fitted effect of over 45% in size; also: potency is read from the fitted curve at half-maximal effect). Put shortly: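 In this qHTS counter assay, fluorescence intensity after CellTiter-Fluor addition indicated viability of MDA-kb2 AR-luc cells given compounds and R1881 for 16 h at 37C.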
Experiment [7] is described as follows: qHTS assay to identify small molecule antagonists of the thyroid receptor (TR) signaling pathway - cell viability counter screen (AID 743064). Also: nearly all actives have a fitted effect of over 50% in size. Also: potency is read from the fitted curve at half-maximal effect. Summed up: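 In-well cytotoxicity read by CellTiter-Fluor (30 min, 37 C) following 23.5 h exposure of GH3 cells bearing a TRE-luciferase sensor. Compounds were added alongside 1 nM (final) T3 to drive TR transactivation.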

The nature of experiment [8]: qHTS assay to identify small molecule antagonists of the thyroid receptor (TR) signaling pathway (AID 743065). Also: nearly all actives have a fitted effect of over 55% in size. Also: potency is read from the fitted curve at half-maximal effect. Summed up:
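GH3.TRE-Luc rat pituitary cells carrying two TR response elements driving luciferase were plated for 4 h, given compound plus 1 nM T3 (final), and incubated 23.5 h at 37 C. ONE-Glo luminescence measured reporter inhibition; CellTiter-Fluor fluorescence tracked cytotoxicity.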

Experiment [9] relates to thyroid hormone receptor (rat, GH3 cells). As to the kind of experiment: qHTS assay to identify small molecule agonists of the thyroid receptor (TR) signaling pathway (AID 743066; calls by dose curve; also: potency is read from the fitted curve at half-maximal effect; as to activation: % is scaled to controls: 0 for no effect and ±100 for the full control effect).
Experiment [10] in a line: qHTS assay to identify small molecule antagonists of the estrogen receptor alpha (ER-alpha) signaling pathway - cell viability counter screen (AID 743074; calls by dose curve;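 also: HEK293 cells carrying ER-alpha-UAS-bla reporter stimulated with 17beta-estradiol; nearly all actives have a fitted effect of over 45% in size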; also: potency is read from the fitted curve at half-maximal effect).
A short description of experiment [11]: qHTS assay to identify small molecule antagonists of the estrogen receptor alpha (ER-alpha) signaling pathway using the BG1 cell line - cell viability counter screen (AID 743081).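 Also: compound given together with 17beta-estradiol as the ER stimulus; nearly all actives have a fitted effect of over 45% in size.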 Also: potency is read from the fitted curve at half-maximal effect.
For experiment [12], the target named is Aromatase (Homo sapiens) (UniProt P11511). As to the kind of experiment: qHTS assay to identify aromatase inhibitors (AID 743083). Also: nearly all actives have a fitted effect of over 55% in size. Also: potency is read from the fitted curve at half-maximal effect.
Sequence of Aromatase (Homo sapiens) (P11511 whole entry, looked up): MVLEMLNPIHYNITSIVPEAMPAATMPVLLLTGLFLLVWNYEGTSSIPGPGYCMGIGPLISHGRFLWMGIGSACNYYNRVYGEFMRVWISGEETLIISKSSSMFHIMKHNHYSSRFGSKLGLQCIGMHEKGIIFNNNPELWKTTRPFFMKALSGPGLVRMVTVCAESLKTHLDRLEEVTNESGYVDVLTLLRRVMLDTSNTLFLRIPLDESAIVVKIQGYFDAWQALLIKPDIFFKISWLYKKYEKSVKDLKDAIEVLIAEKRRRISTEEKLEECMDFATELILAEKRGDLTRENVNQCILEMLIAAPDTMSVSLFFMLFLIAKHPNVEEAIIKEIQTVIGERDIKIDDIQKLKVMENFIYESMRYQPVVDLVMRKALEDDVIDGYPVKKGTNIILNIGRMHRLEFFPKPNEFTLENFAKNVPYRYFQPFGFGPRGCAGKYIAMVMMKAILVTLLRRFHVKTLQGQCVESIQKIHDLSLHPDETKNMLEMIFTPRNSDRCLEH
Experiment [13] has as its target Estrogen receptor (Homo sapiens) (UniProt P03372). As to the kind of experiment: qHTS assay to identify small molecule antagonists of the estrogen receptor alpha (ER-alpha) signaling pathway (AID 743069; active = well fitted curve in the direction sought with a large enough effect in the signal ratio in the repeat runs, not every such curve was filed as active; inconclusive = weak or mixed curves, or effect the other way; inactive = no such curve, though single readings can be large or run the other way; the % refers to the signal ratio; also: potency is read from the fitted curve at half-maximal effect). Summed up: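 A 17beta-estradiol challenge was applied right after compound transfer to ER-alpha-UAS-bla HEK293 cells previously kept in charcoal-stripped serum. Plates stood 18 hr at 37C and 5% CO2; fluorescence was read following 2 hr FRET substrate loading at room temperature.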

For experiment [14] the target is unchanged. Description: qHTS assay to identify small molecule agonists of the estrogen receptor alpha (ER-alpha) signaling pathway (AID 743075; calls by dose curve;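 also: HEK293 GripTite cells with ER-alpha and UAS-driven beta-lactamase reporter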; also: potency is read from the fitted curve at half-maximal effect; as to activation: % is scaled to controls: 0 for no effect and ±100 for the full control effect).
Experiment [15] in a line: qHTS assay to identify small molecule antagonists of the estrogen receptor alpha (ER-alpha) signaling pathway using the BG1 cell line (AID 743080; calls by dose curve;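 also: BG1 cells stimulated with 17beta-estradiol alongside compound; nearly all actives have a fitted effect of over 25% in size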; also: potency is read from the fitted curve at half-maximal effect). Put shortly:
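BG1-Luc-4E2 cells (endogenous full-length ER-alpha, stable 4×ERE-luciferase) were starved 5 days in phenol-red-free medium with 10% charcoal-stripped FBS, plated 24 h, then given compound plus 17beta-estradiol for 21.5 h at 37 C; ONE-Glo luminescence read after 30 min.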

Experiment [16] addresses Estrogen receptor (Homo sapiens) (UniProt P03372). Description: qHTS assay to identify small molecule agonists of the estrogen receptor alpha (ER-alpha) signaling pathway using the BG1 cell line (AID 743079). Also: nearly all actives have a fitted effect of over 20% in size. Also: potency is read from the fitted curve at half-maximal effect. As to activation: % is scaled to controls: 0 for no effect and ±100 for the full control effect. Particulars: BG1Luc4E2 cells, ERE-luciferase agonist, 22 h; activation: at 70.3 µM (top of the series) unless noted.
For experiment [17], the target named is Androgen receptor (Homo sapiens) (UniProt P10275). As to the kind of experiment: qHTS assay to identify small molecule antagonists of the androgen receptor (AR) signaling pathway (AID 743035; active = well fitted inhibition curve with a large enough effect in the signal ratio in the repeat runs, not every such curve was filed as active; inconclusive = weak or mixed curves, or effect the other way; inactive = no such curve, though single readings can be large or run the other way; the % refers to the signal ratio; also: potency is read from the fitted curve at half-maximal effect). Summed up:
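Reporter HEK293 cells were exposed to compounds and R1881 overnight (16 h, 37C); beta-lactamase activity was then quantified by FRET fluorescence.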

Experiment [18] has the same target. As to the kind of experiment: qHTS assay to identify small molecule agonists of the androgen receptor (AR) signaling pathway (AID 743036; active = well fitted activation curve with a large enough effect in the signal ratio in the repeat runs, with a control signal flat, not every such curve was filed as active; inconclusive = weak or mixed curves, or effect the other way; inactive = no such curve, though single readings can be large or run the other way; the % refers to the signal ratio; also: % is scaled to controls: 0 for no effect and ±100 for the full control effect). Summed up:
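Activation was read as beta-lactamase FRET signal from LiveBLAzer B/G substrate, added for 2 h at room temperature. Before that, GeneBLAzer AR-UAS-bla GripTite (HEK293) cells had 16 h compound exposure at 37C.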

Experiment [19] shares this target. Description: qHTS assay to identify small molecule agonists of the androgen receptor (AR) signaling pathway using the MDA cell line (AID 743040; also: % is scaled to controls: 0 for no effect and ±100 for the full control effect; nearly all actives have a fitted effect of over 20% in size). Conditions: MDA-kb2 AR-luc cells, MMTV luciferase, 16 h, stronger effect = higher value. Put shortly: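 Cell-based luciferase reporter: MDA-kb2, MMTV promoter (AR + GR response elements). 16 h compound exposure at 37C; ONE-Glo, 30 min RT, luminescence.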

Experiment [20] has the same target. Description: qHTS assay to identify small molecule antagonists of the androgen receptor (AR) signaling pathway using the MDA cell line (AID 743042). Summed up:
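MDA-kb2 cells (human breast carcinoma, stably carrying an MMTV-luciferase reporter responsive to AR and GR) were plated at 3,000 cells/well and preincubated 5 hr at 37C, then given compound plus R1881 agonist for 16 h. ONE-Glo luminescence was read.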

Several values for one entry are separate records, joined by “and”; a condition that tells them apart may be missing. Equal values may be shown once. A structure can be active in one record and inactive in another. Activity calls are given as the source filed them. Unless noted, calls follow the shape of the dose curve; as a rule, active = well fitted curve in the direction sought with a large enough effect in the repeat runs; inconclusive = weak or mixed curves; inactive = no such curve, though single readings can be large; an effect the other way counts as inactive or inconclusive.

Sequence of Estrogen receptor (Homo sapiens) (P03372 whole entry, looked up): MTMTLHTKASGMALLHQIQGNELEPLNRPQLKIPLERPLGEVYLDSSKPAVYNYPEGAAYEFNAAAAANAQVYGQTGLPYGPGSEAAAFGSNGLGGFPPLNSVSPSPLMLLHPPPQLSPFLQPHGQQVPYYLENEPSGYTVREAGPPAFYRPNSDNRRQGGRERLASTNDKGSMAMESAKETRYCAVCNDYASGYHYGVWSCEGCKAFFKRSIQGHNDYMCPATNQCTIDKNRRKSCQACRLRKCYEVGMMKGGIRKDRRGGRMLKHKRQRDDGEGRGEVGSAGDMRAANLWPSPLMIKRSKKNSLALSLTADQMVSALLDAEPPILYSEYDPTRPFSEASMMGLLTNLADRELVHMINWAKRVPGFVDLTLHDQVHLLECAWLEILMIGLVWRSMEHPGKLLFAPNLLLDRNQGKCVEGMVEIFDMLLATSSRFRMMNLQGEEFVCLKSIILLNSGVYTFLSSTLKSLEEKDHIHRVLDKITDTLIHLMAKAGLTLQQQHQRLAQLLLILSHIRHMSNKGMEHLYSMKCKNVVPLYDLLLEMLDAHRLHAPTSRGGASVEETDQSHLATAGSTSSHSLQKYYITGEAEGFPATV
Sequence of Androgen receptor (Homo sapiens) (P10275 whole entry, looked up): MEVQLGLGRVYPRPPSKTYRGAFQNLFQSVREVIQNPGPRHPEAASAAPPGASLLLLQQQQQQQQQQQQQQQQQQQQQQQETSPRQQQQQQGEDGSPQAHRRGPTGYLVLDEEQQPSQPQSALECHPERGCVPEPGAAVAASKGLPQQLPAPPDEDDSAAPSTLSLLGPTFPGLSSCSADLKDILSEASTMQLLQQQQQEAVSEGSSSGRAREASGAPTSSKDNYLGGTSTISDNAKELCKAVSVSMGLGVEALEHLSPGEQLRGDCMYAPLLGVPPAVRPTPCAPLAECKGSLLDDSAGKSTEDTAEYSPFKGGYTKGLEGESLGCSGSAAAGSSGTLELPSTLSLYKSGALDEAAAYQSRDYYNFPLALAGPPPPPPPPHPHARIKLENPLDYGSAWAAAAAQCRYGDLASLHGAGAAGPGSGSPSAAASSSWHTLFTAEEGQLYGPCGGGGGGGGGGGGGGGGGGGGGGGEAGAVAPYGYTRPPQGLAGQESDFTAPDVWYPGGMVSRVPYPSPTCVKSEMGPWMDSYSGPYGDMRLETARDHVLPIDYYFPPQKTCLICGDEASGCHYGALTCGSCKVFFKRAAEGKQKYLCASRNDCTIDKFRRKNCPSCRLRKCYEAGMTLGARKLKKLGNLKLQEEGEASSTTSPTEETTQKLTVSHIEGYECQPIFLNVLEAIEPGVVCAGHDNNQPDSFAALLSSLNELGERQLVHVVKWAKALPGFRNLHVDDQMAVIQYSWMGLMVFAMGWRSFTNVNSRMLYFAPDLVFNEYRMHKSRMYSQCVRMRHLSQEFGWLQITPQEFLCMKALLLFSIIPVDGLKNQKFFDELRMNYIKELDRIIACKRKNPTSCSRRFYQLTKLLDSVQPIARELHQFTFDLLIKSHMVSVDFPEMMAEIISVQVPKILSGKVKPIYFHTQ

On to `CCOP(=O)(OCC)OCC`, for which the Potency result in experiment [1], in [2], in experiment [3], in [4], in experiment [5] and in experiment [6] was “inactive” each time. In addition, the Potency entry in [7], in [8], in experiment [9], in [10], in [11] and in experiment [12] was “inactive” throughout.
Take `Cc1cc(Cl)ccc1N=CN(C)C`: the Potency result in [1], in experiment [2], in [3], in experiment [4], in experiment [5] and in [6] was “inactive” each time. In addition, the Potency result in [7], in experiment [10], in [11] and in experiment [12] was “inactive” each time.
Consider `CC(C)(c1ccccc1)c1ccc(O)c(C(C)(C)c2ccccc2)c1`, for which the Potency was 21.7 µM (active) and 24.5 µM (active) in [1]; 21.5 µM (active) and 9.69 µM (active) in experiment [2]; 15.2 µM (active) and 8.63 µM (active) in [3]; 13.6 µM (active) and 9.69 µM (active) in experiment [4]; 48.5 µM (active) and 49 µM (active) in experiment [5]; 13.6 µM (active) and 12.2 µM (active) in experiment [7]. Besides, the Potency is 15.2 µM (active) and 13.7 µM (active) in experiment [8]; 1.52 µM (active) in [9]; 54.9 µM (active) in experiment [10]; 60.6 µM (active) and inactive in [11]; 60.6 µM (active) in experiment [12]. The Potency entry in [13] was “inactive”.
As for `CCOP(=O)(O)OCC` (tested in a mixture with another compound), the Potency is 17.2 µM (active) in experiment [1]; “inactive and 96.1 nM (active)” in experiment [2]; “inactive and 85.6 nM (active)” in experiment [3]; “inactive and 96.1 nM (active)” in experiment [4]; “inactive and 17.2 µM (active)” in experiment [5]; “inactive and 7.63 µM (active)” in experiment [7]. Moreover, the Potency entry in experiment [10] is “inactive and 27.3 µM (active)”; in experiment [11], “inactive and 54 µM (active)”. In addition, the Potency entry in [9] is “inactive”.
For `Cn1c(-c2ccccc2)cc(-c2ccccc2)[n+]1C`, the Potency result in experiment [1], in experiment [7], in [8], in experiment [9], in experiment [13] and in experiment [14] was “inactive” in each case. The Potency entry in experiment [11] was “inactive”. The Potency in experiment [2] was 12.2 µM (active) and 1.37 µM (active); in experiment [3], 2.73 µM (active) and 864 nM (active); in [4], 4.32 µM (active) and 2.43 µM (active); in experiment [15], 30.6 µM (active); in experiment [12] it was 54.4 µM (active) and 54.5 µM (active).
With `Cl`, the Potency entry in experiment [1], in experiment [4], in [5], in [6], in experiment [7] and in experiment [8] was “inactive” throughout. Also, the Potency result in experiment [9], in [10], in experiment [11] and in [12] was “inactive” in each case. Moreover, the Potency entry was “inactive and 54.5 µM (active)” in [2]; “inactive and 48.6 µM (active)” in [3].
For the compound `CCNCC`, the Potency entry in [1], in [2], in experiment [3], in experiment [4], in [5] and in experiment [6] was “inactive” throughout. For the same compound, the Potency result in experiment [7], in experiment [8], in [9], in experiment [10], in [11] and in experiment [12] was “inactive” each time.
As to `CC(C)(c1ccccc1)c1ccc(O)cc1`, the Potency result in [1], in [6], in experiment [9], in experiment [10] and in [11] was “inactive” in each case. In addition, the Potency in experiment [2] was 21.7 µM (active); in [3], 60.6 µM (active) and 17.2 µM (active); in experiment [4], 13.7 µM (active); in experiment [5] it was 38.6 µM (active) and 49 µM (active); in [7], 48.2 µM (active) and 61.1 µM (active); in experiment [13], 24.3 µM [inhibitor] (active). Besides, the Potency in experiment [14] was 4.33 µM [inconclusive] (active) and 3.89 µM [inconclusive] (active); in experiment [16] it was 1.08 µM (active) and 686 nM (active); in experiment [12], 30.4 µM (active) and 30.6 µM (active).
As to `[Cl-].[Cl-].[Cl-].[Fe+3]`, the Potency entry in experiment [1], in experiment [2], in [3], in experiment [4], in experiment [5] and in [6] was “inactive” in each case. The Potency result in [7], in experiment [8], in experiment [9], in experiment [10], in experiment [11] and in [12] was “inactive” in each case.
`CCC[CH2][Sn]([Cl])([Cl])[CH2]CCC`: the Potency in [1] is 6.24 µM (active) and 6.16 µM (active); in experiment [2], 438 nM (active) and 17.2 nM (active); in [3] it was 276 nM (active) and 17.2 nM (active); in experiment [4], 348 nM (active) and 17.2 nM (active); in experiment [5], 1.4 µM (active) and 389 nM (active); in experiment [6], 1.96 µM (active) and 2.73 µM (active). Further, the Potency in [7] was 34.4 nM (active); in experiment [8] it was 49.2 nM (active) and 10.9 nM (active); in experiment [13] it was 786 nM [inconclusive] (active) and 692 nM [inconclusive] (active); in [10], 6.24 µM (active) and 2.75 µM (active); in experiment [14], 44.2 µM [inconclusive] (active) and 43.6 µM [inconclusive] (active); in experiment [11], 2.46 µM (active) and 770 nM (active). Further, the Potency in experiment [12] is 694 nM (active) and 172 nM (active).
Consider `CCC(=O)Nc1ccc(Cl)c(Cl)c1`, for which the Potency entry in experiment [1], in experiment [2], in experiment [4], in experiment [5], in experiment [18] and in experiment [6] was “inactive” throughout. Further, the Potency result in experiment [7], in experiment [9], in experiment [10], in [11] and in experiment [12] was “inactive” in each case. Besides, the Potency in experiment [17] was 22.3 µM (active) and 24.5 µM (active); in experiment [20], 48.6 µM (active); in [8], 49.5 µM (active). Besides, the activity change is -3.69% (inactive) in experiment [19] (at 70.3 µM (top of the series)) and -4.49% (inactive) in experiment [19] (at 95 µM (top of the series)).
For `CC(C)Nc1nc(Cl)nc(NC(C)C)n1`, the Potency entry in [1], in experiment [2], in experiment [4], in [5], in [6] and in experiment [7] was “inactive” throughout. In addition, the Potency entry in experiment [8], in [9], in experiment [13], in experiment [10], in experiment [14] and in [16] was “inactive” each time. Besides, the Potency result in [15], in [11] and in experiment [12] was “inactive” throughout.
